# Compound activity as filed in PubChem BioAssay.
# A selection: hits, their analogues and other compounds. The true share with any hit is near 1.2%.
# TSHR antag: human thyrotropin receptor antagonism. P16473. TSHR-expressing cells, TSH-stimulated cAMP HTRF, 2 h; hits give low values. activity change, negative = inhibition, % at 11.5 µM. actives 0.2% (n = 330,000). AID 504810;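 active means activity change below a set negative limit, meaning inhibition stronger than a set level, cut at about -70% in these data; inconclusive means activity change between two set negative limits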; further: on the % scale 0 is the no-effect control and ±100 the full control effect
#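 TSHR-expressing cells, 200/well, pre-treated with compound, then stimulated with EC80 TSH (4nM final) for 2 hours at 37 deg C. cAMP measured by competitive HTRF: anti-cAMP cryptate antibody in lysis buffer plus cAMP-d2, read after 30 minutes at room temperature.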
# PTAP TSG101 blk: blocks PTAP/TSG101 interaction to inhibit HIV-1 budding; Q99816; Fluorescence polarization, FITC-PTAP peptide / Tsg101 binding; Potency, µM (series often up to 115 µM), for inactives: top-dose activity change, negative = inhibition, actives largely listed as inhibitors; 340,000 tested, under 10 active; AID 493005; active means well fitted inhibition curve with a large enough effect in the main read-out, with a control signal flat, not every such curve was filed as active; inconclusive means small, poorly fitted or top-dose-only effect, or effect the other way, or a change in a side signal; inactive means no such curve, though single readings can be large or run the other way; further: potency means the concentration at half of the fitted maximal effect; % of control where 0% means no effect
# Target sequence (Q99816 whole entry, looked up): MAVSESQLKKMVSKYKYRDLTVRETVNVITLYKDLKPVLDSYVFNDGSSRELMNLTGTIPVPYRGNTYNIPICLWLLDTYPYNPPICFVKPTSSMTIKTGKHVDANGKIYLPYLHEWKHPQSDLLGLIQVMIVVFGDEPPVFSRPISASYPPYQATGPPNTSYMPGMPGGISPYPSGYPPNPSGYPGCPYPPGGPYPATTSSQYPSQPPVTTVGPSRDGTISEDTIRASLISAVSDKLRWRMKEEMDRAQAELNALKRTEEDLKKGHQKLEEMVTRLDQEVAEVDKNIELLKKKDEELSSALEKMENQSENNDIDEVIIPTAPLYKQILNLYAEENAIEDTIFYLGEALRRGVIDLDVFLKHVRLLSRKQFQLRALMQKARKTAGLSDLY
#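 FP read-out: FITC-PTAP peptide, 50 nM final, binding Tsg101 binding domain, 10 uM final; 20 min, r.t.; 10 mM HEPES pH 7.5, 0.15 M NaCl, 0.01% Tween 20, 3 mM EDTA, 0.1 mM TCEP.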
# Anesthetic bind: candidate novel general anesthetic via apoferritin binding; P02791; apoferritin/1-aminoanthracene competitive binding, fluorescence; Potency, µM (top dose mostly 77.5 µM), without a hit: at the top dose activity change, negative = displacement, usual class: inhibitors; actives 0.074% (n = 350,000); AID 485281; further: potency means the concentration at half of the fitted maximal effect; on the % scale 0 is the no-effect control and ±100 the full control effect; nearly all actives have a fitted effect of over 20% in size
# Target sequence (P02791 2-175 limits assumed): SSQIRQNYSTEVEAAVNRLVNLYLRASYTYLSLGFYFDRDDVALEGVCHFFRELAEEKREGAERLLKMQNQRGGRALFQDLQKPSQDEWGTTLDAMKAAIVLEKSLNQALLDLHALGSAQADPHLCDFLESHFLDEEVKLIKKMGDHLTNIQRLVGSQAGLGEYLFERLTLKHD
#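 Probe: 1-aminoanthracene (50% saturated, PBS). Protein: horse-spleen apoferritin, 10 uM. Incubation: 10 min, room temperature. Detection: 380 nm excitation, 535 nm emission. Analysis: normalized response, four-parameter Hill.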
# ASM inhibitor: human S-ASM enzyme inhibition. P17405. Potency, µM (series often up to 57.5 µM), for the others: at the highest dose activity change, negative = inhibition, hits mostly inhibitors. actives 0.006% (n = 340,000). placental ASM, HMU-PC fluorogenic substrate, 60 min; further: potency means the concentration at half of the fitted maximal effect
#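 Steps: dispense placental human ASM, pin compound, wait 10 min at room temperature, add HMU-PC0 substrate at 9 uM final, incubate 60 min at 37 °C, add stop solution raising pH to 10, read fluorescence.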
# BRCA1 expr up: increases BRCA1 expression | MCF7-BRCA1-FFLuc reporter, luminescence, 48 h; response scale: scaled: vehicle 0%, 10 µM genistein 100% | Potency, µM (doses to about 46.1 µM), without a hit: at the top dose activation, actives largely listed as activators | actives 1.1% (n = 380,000); further: potency means the concentration at half of the fitted maximal effect; nearly all actives have a fitted effect of over 80% in size
#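 48 h compound treatment of MCF7-BRCA1-FFLuc cells (phenol-red free MEM, 37 °C), then 15 min with luciferase substrate and luminescence imaging.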
# Numbers without * were called inactive; i = inactive; ? = inconclusive; · = no result shown; [ ] = dose if it differs, or a comment. Unless noted, the call rests on the fitted dose curve; in most records, active means well fitted curve in the direction sought with a large enough effect; inconclusive means small, poorly fitted or top-dose-only effect, or another doubt; inactive means no such curve, though single readings can be large; an effect the other way counts as inactive or inconclusive.
SMILES,TSHR antag,PTAP TSG101 blk,Anesthetic bind,ASM inhibitor,BRCA1 expr up
NNC(=O)CNC(=O)c1cccc(Br)c1,4,1%,28µM*,-5%,-2%
O=C(Nc1ccc(SC(F)F)cc1)c1ccc(F)cc1,-21,-2%,-9%,4%,3.2µM*
CCCCCCCC/C=C\CCCCCCCC(=O)N[C@H](CO)Cc1ccc(O)cc1,·,·,-18%,·,·
COc1ccc(C2=Nn3c(nnc3-c3ccccc3OC)SC2)c(OC)c1,·,·,-7%,·,·
CC(=O)c1ccc(NC(=O)c2ccn[nH]2)cc1,9,-1%,0%,-1%,?
O=C(Cn1cnc2c(oc3ccccc32)c1=O)c1ccccc1,36,-6%,-14%,-1%,7.1µM*
O=C(Nc1ccc(N2CCCCCC2)cc1)c1ccc[nH]1,32,0%,·,0%,1.4µM*
Fc1cccc(CSc2ccc(-c3ccc4c(c3)OCO4)nn2)c1,-11,-3%,2%,-2%,83%
Cc1cc(N/N=C/c2ccccc2)nc(N)n1,4,-6%,3%,3%,13µM*
Clc1ccc(-c2nnc(N3CCOCC3)o2)cc1,-2,-3%,-3%,-1%,4µM*
Cc1ccc(SCc2nc3ccccc3[nH]2)cc1,-8,-10%,?,9%,3.5µM*
COc1ccc(-c2csc(N3CCSCC3)n2)cc1,-11,0%,?,-9%,?
NC(=NCc1ccccc1)NC(=O)c1nc(Cl)c(N)nc1N,-12,-1%,-5%,i,-31%
COCCn1c(C)cc(C(=O)CN2C(=O)NC3(CCCCCC3)C2=O)c1C,-1,0%,·,1%,5.6µM*
O=C(NCc1ccccn1)c1cc(-c2ccccc2)on1,-7,5%,5%,0%,?
Cc1ccc(NC(=O)c2ccco2)c([N+](=O)[O-])c1,21,1%,-8%,-2%,7.9µM*
CCOC(=O)c1sc(-c2ccc(F)cc2)cc1N,-11,-8%,36%,35%,11µM*
O=C(NCc1ccc(Cl)cc1)Nc1ccc(F)cc1,-45,0%,-1%,2%,86%
CCCCOC(=O)c1ccc(NC(=O)c2cnccn2)cc1,8,-4%,-1%,-2%,-6%
Cc1ccccc1NC(=O)CSc1nnc(-c2cccc(Cl)c2)o1,·,·,-13%,·,·
CCOc1ccc(-n2c(SCC(=O)Nc3ccc(OC)cc3)nc3c(c2=O)SCC3)cc1,-1,-3%,-4%,-3%,-21%
CC(C)(C)OC(=O)N[C@@H](Cc1ccccc1)c1nnc(S(=O)(=O)Cc2ccccc2)o1,-32,·,?,·,·
C=CCSc1n[nH]c(-c2ccc(OCCC)cc2)n1,-10,-5%,-7%,-1%,3.5µM*
CC(C)C[C@H](NC(=O)[C@H](CCCCN)NC(=O)CNC(=O)[C@H](CC(C)C)NC(=O)[C@@H](NC(=O)[C@@H]1CSSC[C@H](N)C(=O)N[C@@H](CO)C(=O)N[C@@H](CC(N)=O)C(=O)N[C@@H](CC(C)C)C(=O)N[C@@H](CO)C(=O)N[C@@H]([C@@H](C)O)C(=O)N1)C(C)C)C(=O)N[C@@H](CO)C(=O)N[C@@H](CCC(N)=O)C(=O)N[C@@H](CCC(=O)O)C(=O)N[C@@H](CC(C)C)C(=O)N[C@@H](Cc1cnc[nH]1)C(=O)N[C@@H](CCCCN)C(=O)N[C@@H](CC(C)C)C(=O)N[C@@H](CCC(N)=O)C(=O)N[C@H](C(=O)N[C@@H](Cc1ccc(O)cc1)C(=O)N1CCC[C@H]1C(=O)N[C@@H](CCCNC(=N)N)C(=O)N[C@H](C(=O)N[C@@H](CC(N)=O)C(=O)N[C@H](C(=O)NCC(=O)N[C@@H](CO)C(=O)NCC(=O)N[C@H](C(=O)N1CCC[C@H]1C(N)=O)[C@@H](C)O)[C@@H](C)O)[C@@H](C)O)[C@@H](C)O,·,·,-3%,·,·
COc1ccc(NC(=O)c2ccccc2F)cc1Cl,-6,-1%,-11%,1%,?
SMILES,TSHR antag,PTAP TSG101 blk,Anesthetic bind,ASM inhibitor,BRCA1 expr up
O=C(COC(=O)Cn1cnc2ccccc2c1=O)Nc1ccc(Cl)c(C(F)(F)F)c1,1,0%,25µM*,-3%,-8%
O=C1c2ccccc2NC(c2ccccc2O)N1c1ccc(F)cc1 (stereo not given),-7,-5%,-7%,72%,4µM*
CCCC(=O)Nc1ccc2oc(-c3cncc(Br)c3)nc2c1,4,-3%,1%,30%,3.2µM*
CC(C)CSc1nsc(N)n1,6,-5%,?,-2%,13µM*
COc1ccc(NC(=O)Nc2ccccc2OC)cc1,5,-3%,-9%,0%,14µM*
O=C(Nc1ccc(Nc2ccccc2)cc1)c1ccccc1,·,0%,·,-2%,3.5µM*
Brc1ccccc1OCCCOc1cccc2cccnc12,-12,0%,-23%,-8%,8.9µM*
COc1ccc(-c2nnc(-c3ccc(C)cc3)o2)cc1,-7,-1%,-8%,5%,2.8µM*
CC[C@H](C)[C@H](NC(=O)[C@H](Cc1ccc(O)cc1)NC(=O)[C@@H](NC(=O)[C@H](CCCN=C(N)N)NC(=O)[C@@H](N)CC(=O)O)C(C)C)C(=O)N[C@@H](Cc1ccc(N)cc1)C(=O)N1CCC[C@H]1C(=O)N[C@@H](Cc1ccccc1)C(=O)O,·,·,2%,·,·
O=C(COc1ccccc1Cl)Nc1ccc(Cl)cn1,-5,-6%,-17%,-2%,10µM*
c1ccc2nccnc2c1,·,·,·,·,-79%
S=C(NCCc1ccccc1)NC1CCCCCC1,-11,4%,-16%,2%,?
O=C1CC2(CCCC2)CC(=O)N1CCCCNCC1COc2ccccc2O1 (stereo not given),·,·,-13%,·,·
C#Cc1cccc(NC(=O)c2ccc(Cl)cc2Cl)c1,-15,1%,-19%,3%,1.8µM*
Cn1cccc1C(=O)OCC(=O)NCc1ccc2c(c1)OCO2,18,-2%,·,6%,16%
COc1cccc(Nc2ncnc3ccccc23)c1,-7,-5%,2%,0%,11µM*
CCOc1ccc(NC(=O)CSc2nccn2C)cc1,-12,-7%,-6%,-1%,?
O=C(NCc1ccccn1)c1ccc(-c2ccccc2)cc1,-9,1%,-6%,1%,13µM*
C=C1C=C(C)n2ncc(C(=O)Nc3cccc4cnccc34)c2N1,·,·,·,·,-7%
CC#CCCCC(=O)Nc1ccccc1C(=O)O,4,-6%,-11%,2%,11µM*
CC(=O)Nc1ccc(NC(=O)c2ccccc2Br)cc1,·,·,·,·,12%
Cc1cc(C)c(C#N)c(SCC(=O)Nc2ccc3c(c2)OCO3)n1,-3,0%,3%,-3%,11µM*
CCSC(=O)NC12CC3CC(CC(C3)C1)C2,·,-17%,8.9µM*,2%,3%
O=C(NCCSc1ccccc1)c1cccnc1,1,-5%,-6%,0%,14µM*
CCNC(=S)Nc1ccc2c(c1)oc1ccccc12,·,-5%,·,-2%,4.5µM*
COc1ccc(-c2c(C3C4C=CCC(C)C4C(=O)N3Cc3ccccc3)ccc3ccccc23)cc1 (stereo not given),·,·,58%,·,·
N#CC(C#N)=C1C=CC=CN1/C(=C\c1ccco1)C(=O)c1ccc(Cl)cc1,-84*,-10%,-6%,-5%,-101%
COc1ccc2c(CN(C)c3ccccc3)cc(=O)oc2c1,-2,-1%,-20%,-7%,-15%
COc1ccccc1CCNC(=O)c1nc(-c2cccs2)no1,-6,0%,-16%,0%,4µM*
